This note sets out measurements from PubChem BioAssay (Tox21).

Inconclusive results are not listed. Activity calls are given as the source filed them. Calls come from the whole dose curve; as a rule, active = well fitted cell-killing curve with a large enough effect in the repeat runs (not every such curve was filed as active); inconclusive = weak or mixed curves, or effect the other way; inactive = no such curve, though single readings can be large or run the other way.

This experiment can be described thus: qHTS assay to identify small molecule antagonists of the farnesoid-X-receptor (FXR) signaling pathway - cell viability counter screen (AID 743221). Note: nearly all actives have a fitted effect of over 50% in size. The following applies: FXR-bla HEK293T viability, CellTiter-Glo luminescence, 16 h; series mostly up to 62.6 µM. An excerpt:
National Center for Advancing Translational Sciences [NCATS]
NIH Chemical Genomics Center [NCGC]
U.S. Environmental Protection Agency [EPA]
National Institutes of Environmental Health Sciences [NIEHS]
National Toxicology Program [NTP]
U.S. Food and Drug Administration [FDA]
The farnesoid-X-receptor (FXR), a nuclear hormone receptor, is highly expressed in liver, intestine, kidney and adrenal cortex. Natural ligands of FXR are the bile acids (Cholic acid, Chenodeoxy cholic acid etc). FXR is an important regulator of diverse metabolic pathways, including the bile acid homeostasis, lipid and glucose metabolisms. FXR regulates the expression of target genes by binding either as a monomer or as a heterodimer with the retinoid X receptor (RXR). Numerous studies have reported that FXR exerts protective function during cholestasis, diabetes, liver regeneration, and cancer. To identify compounds that inhibit FXR signaling, GeneBLAzer FXR-UAS-bla HEK 293T cell line (Invitrogen, Carlsbad, CA) containing a beta-lactamase reporter gene under the control of a UAS response element was used to screen the Tox21 10K compound library. The cytotoxicity of the Tox21 compound library against the FXR-bla cell line was tested in parallel by measuring the cell viability using CellTiter-Glo assay in the same wells.
Tox21 Assay Protocol Summary:
FXR-bla cells were dispensed at 5000 cells/5uL/well in 1536-well black wall/clear bottom plates using a Multidrop Combi (Thermo Fisher Scientific, Waltham, MA) dispenser. After the assay plates were incubated at 37 C and 5% CO2 for 5 h, 23 nL of compounds dissolved in DMSO, positive controls or DMSO only was transferred to the assay plate by a Pintool station (Kalypsys, San Diego, CA), followed by addition of 1 uL Chenodeoxycholic acid (50 uM, final concentration in the wells). The assay plates were incubated at 37C for 16 h. After 1 uL of LiveBLAzerTM B/G FRET substrate was added using a Bioraptr Flying Reagent Dispenser (FRD) workstation (Beckman Coulter, Indianapolis, IN), the plates were incubated at room temperature for 2 h, and fluorescence intensity was measured by an Envision plate reader (PerkinElmer, Shelton, CT). For cell viability readout that measures cytotoxicity, 4uL/well of CellTiter-Glo reagent was added into the assay plates using a Bioraptr FRD. After 30 min incubation at room temperature, the luminescence intensity in the plates was measured using a ViewLux plate reader (PerkinElmer).
Consider `Cn1cc(-c2ccccc2)c(=O)c(-c2cccc(C(F)(F)F)c2)c1`, for which the result was inactive.
Consider `CC(Oc1ccc(Cl)cc1Cl)C(=O)O` (stereo not given), for which the molecule was called inactive.
With `CN(C)[C@@H]1C(=O)C(C(N)=O)=C(O)[C@@]2(O)C(=O)C3=C(O)c4c(O)cccc4[C@@](C)(O)[C@H]3C[C@@H]12`, the call was inactive.
Consider `CCCCN(CCCC)SN(C)C(=O)Oc1cccc2c1OC(C)(C)C2`, for which the outcome was inactive.
The entry for `Cc1ccc([N+](=O)[O-])cc1C` is “inactive”; for `Cc1ccccc1O` it is “inactive”.
The entry for `O=[N+]([O-])c1ccc(Oc2ccc(Cl)cc2Cl)cc1` is “inactive”.
The result for `C=C(C)CCl` reads “inactive”; that for `CCNc1nc(NC(C)(C)C)nc(SC)n1`, “inactive”.
As for `OC(O)C(Cl)(Cl)Cl`, the molecule was classed as inactive.
In the case of `CC(C)N1C(=O)c2ccccc2NS1(=O)=O`, the call was inactive.
In the case of `ClCCBr`, the outcome was inactive.
The result for `CC(C)(C)C(O)(CCc1ccc(Cl)cc1)Cn1cncn1` (stereo not given) reads “inactive”; that for `Cc1[nH]c(=O)n(C(C)(C)C)c(=O)c1Cl`, “inactive”.
The entry for `CCNc1nc(NC(C)C)nc(SC)n1` is “inactive”.
On to `c1ccc2c(c1)Oc1ccccc1O2`, for which the outcome was inactive.
The result for `CC(=O)C=C(C)C` reads “inactive”.
For the molecule `O=Cc1cccc(Oc2ccccc2)c1`, the molecule was called inactive.
The entry for `CC(C)=C[C@@H]1[C@@H](C(=O)OCc2coc(Cc3ccccc3)c2)C1(C)C` is “inactive”; for `CCOC(=O)c1ccccc1C(=O)OCC` it is “inactive”; for `CCCCCOC(=O)c1ccccc1C(=O)OCCCCC` it is “inactive”.
With `[O-][Cl+2]([O-])O`, the molecule was classed as inactive.
The entry for `CC(C)OC(=O)Nc1cccc(Cl)c1` is “inactive”; for `C=CC(N)=O` it is “inactive”; for `O=c1[nH]c2ccccc2c(=O)o1` it is “inactive”.
The result for `CN=C=S` reads “inactive”.
The entry for `CC1C=[C-]C=C1.[C-]#[O+].[C-]#[O+].[C-]#[O+].[Mn]` is “inactive”; for `O=NN1CCCC1` it is “inactive”; for `CC(C)(Cl)Cl` it is “inactive”.
For `Nc1ccccc1C(=O)O`, the molecule was called inactive.
The result for `O=S(=O)(c1ccc(O)cc1)c1ccc(O)cc1` reads “inactive”.
For the molecule `CN(C)CCO`, the result was inactive.
Take `Cc1cc(-c2cc(C)c(N)c(C)c2)cc(C)c1N`: the result was inactive.
Turning to `O=[N+]([O-])c1ccccc1`, the molecule was classed as inactive.
With `COCCl`, the outcome was inactive.
Take `Nc1c(Cl)c(Cl)nc(C(=O)O)c1Cl`: the call was inactive.
Take `Cc1cccc([N+](=O)[O-])c1`: the outcome was inactive.
With `Cc1ccc(N)cc1Cl`, the outcome was inactive.
The entry for `COC(=O)NC(=S)Nc1ccccc1NC(=S)NC(=O)OC` is “inactive”; for `O=C(O)c1ccccn1` it is “inactive”.
